# Reference: PMC13494018
# Unmarked numbers belong to inactive results. The rule behind the calls is not given here.
# B1: d8r1_design_ppi_679_dldesign_0_cycle1_af2pred (protein)
# chain: ATAEARRAVVEEAIARITAALADRPQWAAKAAAVLERGARLGREAEAARAVAAMLEVLGYTEAAAVAAEAAERIAAL
# B2: d8r1_design_ppi_139_dldesign_0_cycle0_af2pred (protein)
# chain: EELLEKLKEKAEKVKKLAEEGAEAEELEKARKELGAALSALTRAIAEASPELAAKGREAAAEAAKAAIKAGEKAEELKKA
# B3: d8r1_design_ppi_1408_dldesign_0_cycle1_af2pred (protein)
# chain: EESVKASILAAIERGARLLAAENPAAGVAALTVARVLTTTGGLGSAIAGAAAFAAIAAAATGARGAAIGGSVVSFTVKLVEMYK
# B4: d8r1_design_ppi_1135_dldesign_0_cycle1_af2pred (protein)
# chain: DPREQFAAAVKEAAAALPDIADQVLALGEQALAAEGQAAADAMKAFVTLVTAAAAKASPEAAKAAGIAAANAMKAVSKIEE
# B5: d8r1_design_ppi_1247_dldesign_0_cycle0_af2pred (protein)
# chain: SSDKENSKLIREAMKVIGETLAAARAAVAAGDLEAARAAVAEGVARLEEMAEKSKDEATRETLLRMAEALRAQGAKILA
# B6: d8r1_design_ppi_1356_dldesign_0_cycle0_af2pred (protein)
# chain: SAELIAQTARAGAVMLAAGIAGTPEAAANAAAGTSLLLKAKAESTGSEELKALAERAAAAAATLKADPAAGRAALAALRDELEKLAK
# B7: d8r1_design_ppi_502_dldesign_0_cycle0_af2pred (protein)
# chain: SFEEEKKKADEYMTKAAELAPPELKPAVQNMRDGILKAFEVSPKSALNLAKSALRWVKKHGSEEAAKEMEKALEHLEKAAE
# B8: d8r1_design_ppi_991_dldesign_0_cycle1_af2pred (protein)
# chain: AEAARTAAIAKSIAGLAKLAEKAKDDKSVVRAAATAAAAAAAKDAALGKAAAERLKAAAEATPEEAIATLKAVAAEIAAAAAA
# B9: d8r1_design_ppi_820_dldesign_0_cycle1_af2pred (protein)
# chain: AAEAQALLQTFEANVEGAKMMGEASSLPALVRYHAITKTSATLAARAKELGLEEAAAQIEARGKELAAEAKAGLEKELAA
# B10: d8r1_design_ppi_87_dldesign_0_cycle0_af2pred (protein)
# chain: MEEEFDERMRKAAEYLAKMDAALAAIKAAGDRAEAEKLLAELRKAGEEMAKELGEAGKAIKEALEAQAQAALAA
# B11: d8r1_design_ppi_290_dldesign_0_cycle1_af2pred (protein)
# chain: SKAEAEKLKAQIEAAKAAGVAGDAATAAAAIAAITALADQAAALDPEYAAEVVNAANKAMLAVGDAREAKAAA
# B12: d8r1_design_ppi_456_dldesign_0_cycle1_af2pred (protein)
# chain: SAQAAAAEKLRALADAIAAASPAYQPAANALRAAAVVAEKSGNGASALALLDAAIAAAAKVPGGAEWAAAIRAAAAEVRAAFA
# B13: d8r1_design_ppi_321_dldesign_0_cycle1_af2pred (protein)
# chain: GSNFEKAYYAGEAYSYAYAAVKEAKALVKALGDAAKPLLDEAEALLKKIEEVLKNGNLEEAKKMLEEAKALLEKVKAA
# B14: d8r1_design_ppi_198_dldesign_0_cycle1_af2pred (protein)
# chain: AAAALQAAAAAAAARLEKLAEEAAADPRLAPAAAAARAAAAQARANPAIAAQLAANTEAFVATYRAAVEEK
# B15: d8r1_design_ppi_1080_dldesign_0_cycle0_af2pred (protein)
# chain: SMESVLKSAESLAEAARRLAAERAAEPELVLRAAENALAGGTKLGEARGPEVAKKVRERMEATLAEIRARLA
# B16: d8r1_design_ppi_645_dldesign_0_cycle0_af2pred (protein)
# chain: KLEEAKEKLEKGKELLKKAKEDPENAIEYAKEALKEFSEASRLAAEAAKDEEYKEEAEELLKEANKLASEATQLLAKKASEEEK
# B17: d8r1_design_ppi_1486_dldesign_0_cycle1_af2pred (protein)
# chain: MKELEEAKKEAEKAREELLKAAKEAAKVDPTVATGANNAAEGAKVLIESGSLGAARAGKAIAEAALKKAQAVLDAAQKA
# B18: d8r1_design_ppi_705_dldesign_0_cycle1_af2pred (protein)
# chain: MSKLTQAMLHYGRALAAAVALADDPEAAGKAVSAEMAEAAKVAAAGSPEVQKQALEAGEIIVEQIKKVNPEVGAKAAEAVKTTLAKL
# B19: d8r1_design_ppi_419_dldesign_0_cycle0_af2pred (protein)
# chain: SELEEEARKAEEEFRAALAELEAAAAELEKLDPAAGATARRAAEGARGLLELAKKFSVKSQLNVAKSMLRGAERQLAAARARVAALK
# B20: d8r1_design_ppi_43_dldesign_0_cycle0_af2pred (protein)
# chain: MEALERASRVLAEAARLAMKNPAYAPAFAEVAAAYRETIAAYKESPEAAKEAAERLEKLAAERIAAAKAAL
# B21: d8r1_design_ppi_493_dldesign_0_cycle1_af2pred (protein)
# chain: SDARIAGAVAIMRLGAADADAATGAALREVGAAFAVSPEAGVAKAAELAAALAAARTPAAAAAGAARLAAATALGVAIAAAGA
# B22: d8r1_design_ppi_568_dldesign_0_cycle0_af2pred (protein)
# chain: AGEALNLAARGLIAAGEAGDAEAAAQAAALLAKATAALAAGDEAAAKAYAAEAAAVADPEKAPEAEAVKAAAAA
# B23: d8r1_design_ppi_786_dldesign_0_cycle1_af2pred (protein)
# chain: SEEKEKLKKLAEKARAGAEAAKADPSKAAEYGKEAYELAKEALPESIAELFKKAVEKNPVSGLAFLAAYAKYKAES
# B24: d8r1_design_ppi_219_dldesign_0_cycle1_af2pred (protein)
# chain: DARLERVAKVTAEAYAKVAAVAAGEKLPLARRAAALLAAGGFSPEAAAEYFAEAKAIAAEIGPEAAAIIEEAGKAV
# B25: d8r1_design_ppi_282_dldesign_0_cycle1_af2pred (protein)
# chain: STDEELAAKAAALANLNKALAIATKFDPSVLADFKKIASLILDPNKKEEAVKLLNEKAKEAEAKDPAAGAALKAAAEEAKKI
# B26: d8r1_design_ppi_257_dldesign_0_cycle1_af2pred (protein)
# chain: DEKDTATAEALGAISRAIAAAKALAATGDPEEAARLAEAARAAIAEALELAKKTTPSSQAAIEVAAARARAALDAALAKQAARAAA
# B27: d8r1_design_ppi_1323_dldesign_0_cycle1_af2pred (protein)
# chain: MKASIKHLIEQAKKYAKEAKETGSDALARAAASAAAAAAVLAKEAGDKELAKEAEKVAKEIAEVAPPSIAKYAKEAAKLAAE
# B28: d8r1_design_ppi_790_dldesign_0_cycle1_af2pred (protein)
# chain: KAEEAKALAEKAIAAAPDVDAAAEEIAAAVKLGTGEALVAAARAAAAAIRALGDPAAQARLLELAREHGSRTYAAVAAGLAIARAEAA
# B29: d8r1_design_ppi_1191_dldesign_0_cycle1_af2pred (protein)
# chain: AKAELKKKAEEYEKLYNAAKAALDVALADPSFSKSAKKAIAQAQVDAAKKALEAAKAYDPSQAPYWQAKLDAAQAALDAI
# B30: d8r1_design_ppi_305_dldesign_0_cycle1_af2pred (protein)
# chain: AEEALKLLAEAAAAASPEVAALANQALALLKQAENPEAMKQAIALLNAAYLAADPAIQPLIRRALQLAMQVLAKADR
# B31: d8r1_design_ppi_750_dldesign_0_cycle1_af2pred (protein)
# chain: SRLEEARAIAERAAAEAAAAGNVAEAVAIAQRGAAEVVRTLSPEPVEAKAEVLAHHAELAQAVIDALTAAE
# B32: d8r1_design_ppi_286_dldesign_0_cycle0_af2pred (protein)
# chain: SNEENAENLRLAGRAIEGVAESASAKQTADHLNNVATAAAKIDAETGKKLKAIGEEVLKTGDAKEGGEKAKKVLEEAAEKFK
# B33: d8r1_design_ppi_59_dldesign_0_cycle1_af2pred (protein)
# chain: MSELSEKLIEAAIAAHRAAAELAALGAPAEAAAHRAKAAKLFGEARKLIQEGDEEKAKKALEEAEALAAAAAAAAKKARAAAAAA
# B34: d8r1_design_ppi_78_dldesign_0_cycle1_af2pred (protein)
# chain: SMKKEEAKKVAEEARKAAKEAEELAKKIGDAKLAQQAKNIAAGADKAAEFGSLNMVKAFLREAKKLKEEAKKKLA
# B35: d8r1_design_ppi_487_dldesign_0_cycle0_af2pred (protein)
# chain: AAAEAAKAALAAEGERLLEEAERNLKIAKEGNGEEAAKASRNTLLNLAELTKLADEAAAADPAAGKVGAELLARLREILREIEAVNLA
# B36: d8r1_design_ppi_1423_dldesign_0_cycle0_af2pred (protein)
# chain: STAEKIAKYNKFAEEAKAAAKRVAEEGEEAAKEAIETLKKLAKESDAETAETLNKLAEIAEEGGGSAALAAMQAAAVHFANKAAKLAA
# B37: d8r1_design_ppi_536_dldesign_0_cycle0_af2pred (protein)
# chain: SKDEEIAKLLLKTAEAARKDAKKALELAKELKKLGNKNQGGAIVTLLQAAVENKGAAGKSALAGAVKLAEAKAEDLLAK
# B38: d8r1_design_ppi_442_dldesign_0_cycle1_af2pred (protein)
# chain: DAAAVAAIAAAAAEAAGLYVRGRAASSKDPAEAKKYYAEADALVAAMLAAGAATSPAVAAAAAAAAATVAATRAALDAIKA
# Target: PDL1, Q9NZQ7
# Sequence (Q9NZQ7 whole entry): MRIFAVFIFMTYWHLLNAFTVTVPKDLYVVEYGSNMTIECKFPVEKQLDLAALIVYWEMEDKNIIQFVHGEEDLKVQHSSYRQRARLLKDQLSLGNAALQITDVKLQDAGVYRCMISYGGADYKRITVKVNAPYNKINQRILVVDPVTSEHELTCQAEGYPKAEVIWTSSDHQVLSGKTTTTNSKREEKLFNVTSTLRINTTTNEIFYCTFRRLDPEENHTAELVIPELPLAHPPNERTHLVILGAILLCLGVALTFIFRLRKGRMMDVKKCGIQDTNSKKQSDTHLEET
row,Binder,binding in a display sort
1,B1,not found
2,B2,not found
3,B3,not found
4,B4,not found
5,B5,not found
6,B6,not found
7,B7,not found
8,B8,not found
9,B9,not found
10,B10,not found
11,B11,not found
12,B12,not found
13,B13,binds (active)
14,B14,not found
15,B15,not found
16,B16,not found
17,B17,not found
18,B18,not found
19,B19,not found

row,Binder,binding in a display sort
1,B20,not found
2,B21,not found
3,B22,not found
4,B23,not found
5,B24,not found
6,B25,not found
7,B26,not found
8,B27,not found
9,B28,not found
10,B29,not found
11,B30,not found
12,B31,not found
13,B32,not found
14,B33,not found
15,B34,not found
16,B35,not found
17,B36,not found
18,B37,not found
19,B38,not found
